Assay results published in the supplement of paper PMC11732987, “Enantioselective OTUD7B fragment discovery through chemoproteomics screening and high-throughput optimisation” (Communications Chemistry, 2025).

Columns and labels:
Assay in all cases: log2 ratio of Biotin-Ahx-Ub-VS probe labelling (fragment/DMSO); higher = less target engagement (more negative = stronger competition), active = hit call of the paper (q ≤ 0.05, log2 ratio ≤ -1)
Details in all cases: compound concentration: 200 uM; treatment time: 3 h
USP19 = molecular target: T1, USP19 (UniProt O94966)
T1 sequence (whole entry): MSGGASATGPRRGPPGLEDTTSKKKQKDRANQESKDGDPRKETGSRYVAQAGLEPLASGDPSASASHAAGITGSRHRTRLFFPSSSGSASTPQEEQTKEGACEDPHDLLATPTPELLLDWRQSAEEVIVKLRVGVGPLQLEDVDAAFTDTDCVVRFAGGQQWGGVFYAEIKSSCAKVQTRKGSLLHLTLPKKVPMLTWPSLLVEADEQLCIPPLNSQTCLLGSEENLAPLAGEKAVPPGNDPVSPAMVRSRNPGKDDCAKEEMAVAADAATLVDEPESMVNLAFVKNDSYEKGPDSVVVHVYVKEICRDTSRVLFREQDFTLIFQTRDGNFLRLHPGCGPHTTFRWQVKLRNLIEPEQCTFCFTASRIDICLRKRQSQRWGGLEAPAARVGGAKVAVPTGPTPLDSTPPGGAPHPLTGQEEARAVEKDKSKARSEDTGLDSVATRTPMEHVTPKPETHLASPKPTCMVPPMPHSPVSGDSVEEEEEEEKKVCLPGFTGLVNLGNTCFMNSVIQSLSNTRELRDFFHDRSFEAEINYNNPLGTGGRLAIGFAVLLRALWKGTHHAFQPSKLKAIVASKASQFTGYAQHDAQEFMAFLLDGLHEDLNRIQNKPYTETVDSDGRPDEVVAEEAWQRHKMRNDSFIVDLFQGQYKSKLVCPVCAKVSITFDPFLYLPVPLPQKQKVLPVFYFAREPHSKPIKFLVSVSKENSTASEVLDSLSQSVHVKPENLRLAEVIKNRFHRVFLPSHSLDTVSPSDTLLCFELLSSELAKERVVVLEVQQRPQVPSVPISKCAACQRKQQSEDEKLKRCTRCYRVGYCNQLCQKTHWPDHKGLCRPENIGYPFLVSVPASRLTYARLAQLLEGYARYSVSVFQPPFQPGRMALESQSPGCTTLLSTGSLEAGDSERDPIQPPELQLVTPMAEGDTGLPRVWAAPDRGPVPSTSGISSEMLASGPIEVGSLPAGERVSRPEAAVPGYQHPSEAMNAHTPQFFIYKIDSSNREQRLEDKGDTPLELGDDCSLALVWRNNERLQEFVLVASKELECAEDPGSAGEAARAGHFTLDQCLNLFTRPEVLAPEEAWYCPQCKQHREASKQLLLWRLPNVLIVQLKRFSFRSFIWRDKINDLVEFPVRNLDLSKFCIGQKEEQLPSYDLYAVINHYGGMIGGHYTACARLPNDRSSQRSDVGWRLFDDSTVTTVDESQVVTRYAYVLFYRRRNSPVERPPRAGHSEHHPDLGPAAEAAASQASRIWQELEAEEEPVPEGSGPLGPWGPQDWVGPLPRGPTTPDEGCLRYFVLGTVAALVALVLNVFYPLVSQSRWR
Method in brief: (§1)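 Triplicate samples of HEK293T lysate, 495 µg each, received fragment at 200 µM or vehicle for 3 h, followed by Biotin-Ahx-Ub-VS (0.5 µM final) for 1 h. After NeutrAvidin enrichment of labelled DUBs and LysC/trypsin digestion, peptides were run by diaPASEF LC-MS/MS. The values are average log2 fragment/vehicle ratios from global-median-normalised Spectronaut label-free quantities, tested by unpaired t-test on proteins having ≥2 unique peptides.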

USP24 = USP24 (UniProt Q9UPU5)
Method in brief: as §1

USP25 = molecular target: T2, USP25 (UniProt Q9UHP3)
T2 sequence (whole entry): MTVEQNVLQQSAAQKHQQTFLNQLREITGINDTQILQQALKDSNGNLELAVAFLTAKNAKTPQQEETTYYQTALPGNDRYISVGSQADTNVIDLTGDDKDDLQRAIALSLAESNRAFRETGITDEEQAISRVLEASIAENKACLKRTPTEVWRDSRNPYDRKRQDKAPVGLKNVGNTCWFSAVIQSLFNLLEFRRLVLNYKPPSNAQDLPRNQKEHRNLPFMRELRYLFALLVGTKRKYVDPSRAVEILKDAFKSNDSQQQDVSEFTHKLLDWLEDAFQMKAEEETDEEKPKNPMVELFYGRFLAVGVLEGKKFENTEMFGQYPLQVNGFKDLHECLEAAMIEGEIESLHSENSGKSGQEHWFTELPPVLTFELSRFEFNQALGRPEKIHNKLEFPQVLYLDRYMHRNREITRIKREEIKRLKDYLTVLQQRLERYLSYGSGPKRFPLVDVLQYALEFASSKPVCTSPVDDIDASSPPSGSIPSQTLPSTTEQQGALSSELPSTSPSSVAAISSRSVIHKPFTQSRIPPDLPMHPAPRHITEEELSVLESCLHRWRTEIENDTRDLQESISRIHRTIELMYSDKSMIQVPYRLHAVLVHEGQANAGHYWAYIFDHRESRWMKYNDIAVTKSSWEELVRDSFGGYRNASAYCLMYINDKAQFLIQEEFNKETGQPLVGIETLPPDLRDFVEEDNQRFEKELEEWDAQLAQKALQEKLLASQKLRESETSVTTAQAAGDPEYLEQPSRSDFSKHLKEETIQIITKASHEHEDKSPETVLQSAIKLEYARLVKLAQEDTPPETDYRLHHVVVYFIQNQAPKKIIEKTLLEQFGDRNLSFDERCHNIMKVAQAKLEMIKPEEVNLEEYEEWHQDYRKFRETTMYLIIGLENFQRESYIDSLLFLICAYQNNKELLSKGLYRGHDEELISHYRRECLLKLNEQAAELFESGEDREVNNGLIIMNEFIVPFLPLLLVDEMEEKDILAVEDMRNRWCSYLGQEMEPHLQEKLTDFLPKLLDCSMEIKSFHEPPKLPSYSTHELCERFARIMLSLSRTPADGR
Method in brief: as §1

USP28 = molecular target: T3, USP28 (UniProt Q96RU2)
T3 sequence (whole entry): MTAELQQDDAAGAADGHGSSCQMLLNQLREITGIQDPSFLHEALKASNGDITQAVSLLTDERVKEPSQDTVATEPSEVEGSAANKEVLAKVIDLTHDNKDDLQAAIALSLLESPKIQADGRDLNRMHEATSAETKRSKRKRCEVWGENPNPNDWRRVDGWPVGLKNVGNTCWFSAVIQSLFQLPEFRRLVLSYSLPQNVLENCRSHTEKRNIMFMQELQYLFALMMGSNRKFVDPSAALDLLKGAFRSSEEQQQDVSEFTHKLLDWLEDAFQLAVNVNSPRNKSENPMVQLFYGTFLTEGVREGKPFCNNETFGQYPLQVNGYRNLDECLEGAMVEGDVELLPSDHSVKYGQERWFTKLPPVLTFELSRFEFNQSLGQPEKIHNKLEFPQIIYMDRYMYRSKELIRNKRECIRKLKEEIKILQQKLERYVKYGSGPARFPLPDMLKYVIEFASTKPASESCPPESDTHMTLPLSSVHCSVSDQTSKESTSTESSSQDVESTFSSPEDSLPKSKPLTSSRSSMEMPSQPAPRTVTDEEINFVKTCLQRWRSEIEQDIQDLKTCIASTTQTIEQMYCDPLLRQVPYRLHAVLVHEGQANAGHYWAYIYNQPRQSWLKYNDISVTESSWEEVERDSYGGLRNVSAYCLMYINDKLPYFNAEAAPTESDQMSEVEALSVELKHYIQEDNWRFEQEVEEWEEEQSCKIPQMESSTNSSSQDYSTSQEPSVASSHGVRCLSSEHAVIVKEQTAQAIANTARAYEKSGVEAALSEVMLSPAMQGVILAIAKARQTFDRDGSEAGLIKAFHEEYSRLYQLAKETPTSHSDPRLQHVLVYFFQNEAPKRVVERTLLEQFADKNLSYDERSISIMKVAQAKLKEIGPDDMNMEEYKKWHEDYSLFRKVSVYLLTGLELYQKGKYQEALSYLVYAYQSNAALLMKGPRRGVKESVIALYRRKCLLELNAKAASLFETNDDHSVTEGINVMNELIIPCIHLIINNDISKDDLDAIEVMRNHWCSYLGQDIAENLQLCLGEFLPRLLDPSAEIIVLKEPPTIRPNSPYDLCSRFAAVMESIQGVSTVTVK
Method in brief: as §1

Measured: log2 ratio of Biotin-Ahx-Ub-VS probe labelling

Chain of USP24 (Q9UPU5 whole entry): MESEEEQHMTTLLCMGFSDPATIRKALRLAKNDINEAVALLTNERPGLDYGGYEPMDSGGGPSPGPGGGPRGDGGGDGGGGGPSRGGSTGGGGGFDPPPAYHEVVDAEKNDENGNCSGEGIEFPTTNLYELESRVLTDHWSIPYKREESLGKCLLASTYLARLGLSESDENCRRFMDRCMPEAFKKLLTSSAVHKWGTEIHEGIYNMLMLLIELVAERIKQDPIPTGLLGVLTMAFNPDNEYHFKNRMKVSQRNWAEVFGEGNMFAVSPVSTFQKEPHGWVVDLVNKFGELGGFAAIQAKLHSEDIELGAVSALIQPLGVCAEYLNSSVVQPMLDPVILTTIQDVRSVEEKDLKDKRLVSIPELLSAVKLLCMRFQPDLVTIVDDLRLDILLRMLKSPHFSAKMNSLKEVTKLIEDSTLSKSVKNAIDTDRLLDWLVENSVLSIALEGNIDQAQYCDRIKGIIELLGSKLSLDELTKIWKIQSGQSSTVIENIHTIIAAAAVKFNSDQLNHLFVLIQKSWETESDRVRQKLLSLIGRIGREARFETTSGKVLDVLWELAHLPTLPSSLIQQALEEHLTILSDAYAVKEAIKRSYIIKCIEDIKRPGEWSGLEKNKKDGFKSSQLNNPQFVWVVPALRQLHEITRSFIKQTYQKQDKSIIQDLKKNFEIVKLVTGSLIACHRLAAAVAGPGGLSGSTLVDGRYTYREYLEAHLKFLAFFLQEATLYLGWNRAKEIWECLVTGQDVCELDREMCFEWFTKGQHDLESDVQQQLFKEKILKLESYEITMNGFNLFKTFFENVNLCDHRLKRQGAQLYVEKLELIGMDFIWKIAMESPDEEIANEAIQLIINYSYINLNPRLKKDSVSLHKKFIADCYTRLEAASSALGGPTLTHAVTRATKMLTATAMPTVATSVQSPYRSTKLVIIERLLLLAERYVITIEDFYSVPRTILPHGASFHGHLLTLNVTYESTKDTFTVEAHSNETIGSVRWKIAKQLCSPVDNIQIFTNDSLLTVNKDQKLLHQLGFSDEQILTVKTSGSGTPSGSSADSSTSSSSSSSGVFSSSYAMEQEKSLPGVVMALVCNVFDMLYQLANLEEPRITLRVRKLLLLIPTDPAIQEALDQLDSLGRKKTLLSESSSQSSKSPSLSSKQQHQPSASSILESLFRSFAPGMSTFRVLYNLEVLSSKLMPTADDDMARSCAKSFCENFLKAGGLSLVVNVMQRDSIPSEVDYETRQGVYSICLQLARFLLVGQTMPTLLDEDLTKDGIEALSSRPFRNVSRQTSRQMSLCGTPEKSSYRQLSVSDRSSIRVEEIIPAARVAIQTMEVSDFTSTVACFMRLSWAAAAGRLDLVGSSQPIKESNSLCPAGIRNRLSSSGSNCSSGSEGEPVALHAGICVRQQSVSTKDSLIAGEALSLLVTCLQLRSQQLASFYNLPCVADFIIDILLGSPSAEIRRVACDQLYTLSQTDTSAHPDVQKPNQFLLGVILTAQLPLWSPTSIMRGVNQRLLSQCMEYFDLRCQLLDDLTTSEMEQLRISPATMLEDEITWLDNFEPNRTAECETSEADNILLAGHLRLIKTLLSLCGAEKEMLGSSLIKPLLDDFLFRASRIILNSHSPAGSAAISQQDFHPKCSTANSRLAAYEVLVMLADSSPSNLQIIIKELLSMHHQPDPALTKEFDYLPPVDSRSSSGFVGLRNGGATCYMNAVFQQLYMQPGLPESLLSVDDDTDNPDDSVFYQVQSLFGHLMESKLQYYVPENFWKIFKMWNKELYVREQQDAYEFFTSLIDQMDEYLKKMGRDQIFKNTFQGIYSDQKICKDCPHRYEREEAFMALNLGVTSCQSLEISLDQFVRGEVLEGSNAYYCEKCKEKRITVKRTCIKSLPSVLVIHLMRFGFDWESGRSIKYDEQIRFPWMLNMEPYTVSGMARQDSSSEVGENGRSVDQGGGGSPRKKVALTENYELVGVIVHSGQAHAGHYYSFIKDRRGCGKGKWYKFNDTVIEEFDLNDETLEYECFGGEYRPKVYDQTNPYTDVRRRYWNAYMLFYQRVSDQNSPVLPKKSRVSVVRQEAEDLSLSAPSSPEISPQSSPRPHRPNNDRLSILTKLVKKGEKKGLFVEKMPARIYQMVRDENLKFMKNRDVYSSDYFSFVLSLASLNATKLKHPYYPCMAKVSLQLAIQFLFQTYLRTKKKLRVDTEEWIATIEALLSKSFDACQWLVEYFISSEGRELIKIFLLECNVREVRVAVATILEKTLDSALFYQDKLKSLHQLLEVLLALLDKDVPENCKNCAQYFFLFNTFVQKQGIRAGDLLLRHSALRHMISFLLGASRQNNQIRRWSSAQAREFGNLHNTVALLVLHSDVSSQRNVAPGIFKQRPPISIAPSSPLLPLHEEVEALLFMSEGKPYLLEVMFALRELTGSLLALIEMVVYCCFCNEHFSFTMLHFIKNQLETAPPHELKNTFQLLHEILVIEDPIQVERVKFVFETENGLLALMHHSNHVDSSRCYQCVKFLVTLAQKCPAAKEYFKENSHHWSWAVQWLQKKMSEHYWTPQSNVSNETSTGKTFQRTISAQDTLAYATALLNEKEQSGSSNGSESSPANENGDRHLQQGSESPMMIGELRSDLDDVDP

Cc1nnc(C(NC(=O)CCl)c2ccccc2)n1C (centres undefined)
inactive: USP19 0.626 | USP24 0.636 | USP25 0.465 | USP28 0.507
